Our source for the growth values is PubChem BioAssay (NCI).

Compounds without any hit were thinned out: in the full panel of roughly 83,000, 20% have a hit.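 Testing used 96-well plates and a 48-hour single-concentration exposure. Example: -40 means 40% of the starting cells died.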 Unmarked numbers belong to inactive results. The source made the active and inactive calls. The calls were made as follows: active = growth percent below 10; inactive = the rest.

What all share (assay): NCI-60 one-dose screen, 48 h (100 = growth as untreated, 0 = no growth, -100 = all killed)
The subject of one assay is SR leukemia. The settings on record: 10 µM unless noted.
A further assay deals with OVCAR-8 ovarian. Particulars: 10 µM unless noted.
The next assay deals with OVCAR-5 ovarian. The settings on record: 10 µM unless noted.
The test system of the next assay is OVCAR-4 ovarian. Particulars: 10 µM unless noted.
For the next assay, the system named is IGROV1 ovarian. Particulars: 10 µM unless noted.
The next assay relates to OVCAR-3 ovarian. Particulars: 10 µM unless noted.
For a further assay, the system named is HS 578T breast. The settings on record: 10 µM unless noted.
A further assay has as its system NCI/ADR-RES ovarian. Particulars: 10 µM unless noted.
The subject of a further assay is BT-549 breast. The settings on record: 10 µM unless noted.
The subject of the next assay is MDA-MB-435 melanoma. The settings on record: 10 µM unless noted.
In the next assay the test system is SW-620 colon. The settings on record: 10 µM unless noted.
For the next assay, the system named is MCF7 breast. The settings on record: 10 µM unless noted.
The subject of another assay is HCT-116 colon. The settings on record: 10 µM unless noted.
For another assay, the system named is HCC-2998 colon. The settings on record: 10 µM unless noted.
A further assay relates to KM12 colon. Particulars: 10 µM unless noted.
Another assay deals with SK-OV-3 ovarian. The settings on record: 10 µM.
Another assay deals with T-47D breast. Particulars: 10 µM.
The next assay has as its system RPMI-8226 leukemia. The settings on record: 10 µM.

Regarding `Nc1nc(-c2ccnc(Cl)c2)nn1-c1nc2ccccc2s1`, the growth with SR leukemia is 120%; in the assay with OVCAR-8 ovarian, 102%; in the assay on OVCAR-5 ovarian, 95.9%; with OVCAR-4 ovarian it was 102%; in the assay on IGROV1 ovarian, 99.1%; with OVCAR-3 ovarian, 114%. In addition, the growth was 96.8% with HS 578T breast; 104% in the assay on NCI/ADR-RES ovarian; 106% with BT-549 breast; 107% in the assay on MDA-MB-435 melanoma; 106% with SW-620 colon; 97.2% in the assay on MCF7 breast. In addition, the growth was 107% in the assay with HCT-116 colon, 104% in the assay on HCC-2998 colon and 101% in the assay with KM12 colon.

As for `COc1cc2cc(Oc3ccc(NC(=O)Nc4cccc(C(F)(F)F)c4)cc3)c(C)nc2cc1OCCN1CCCCC1`, the growth in the assay with SR leukemia is -19.4% (active); in the assay on OVCAR-8 ovarian it was -38.7% (active); with OVCAR-5 ovarian, 61.6%; in the assay with OVCAR-4 ovarian, -12.9% (active); with IGROV1 ovarian, -31.2% (active); in the assay with OVCAR-3 ovarian, -92.6% (active). Also, the growth is -53.6% (active) in the assay on HS 578T breast; 20.1% with NCI/ADR-RES ovarian; 79.5% in the assay on BT-549 breast; -92.8% (active) in the assay on MDA-MB-435 melanoma; -82% (active) in the assay with SW-620 colon; -80.4% (active) with MCF7 breast. In addition, the growth with HCT-116 colon is -23.1% (active); with HCC-2998 colon, -50% (active); in the assay on KM12 colon it was -92.2% (active).

On to `N#Cc1c(O)c2c(c(O)c1C#N)C(=O)c1ccccc1C2=O`, for which the growth is 15.4% with SR leukemia; 2.33% (active) with OVCAR-8 ovarian; 108% with OVCAR-5 ovarian; 10.9% with OVCAR-4 ovarian; 109% in the assay on SK-OV-3 ovarian; 23.9% in the assay on IGROV1 ovarian. In addition, the growth was -9.86% (active) in the assay with OVCAR-3 ovarian; 70.1% with HS 578T breast; 0.847% (active) in the assay on NCI/ADR-RES ovarian; 23.2% with T-47D breast; 69.1% with BT-549 breast; -91.2% (active) in the assay with MDA-MB-435 melanoma. Also, the growth in the assay on SW-620 colon was 8.21% (active); in the assay on MCF7 breast, 46.2%; in the assay with HCT-116 colon, 1.88% (active); in the assay with HCC-2998 colon it was 34.5%; in the assay with KM12 colon, 73.4%.

Regarding `O=C(c1cnn2c1NC(c1ccc(F)cc1)C2)N1CCCCC1` (stereo not given), the growth in the assay with SR leukemia was 107%; with RPMI-8226 leukemia, 103%; in the assay on OVCAR-8 ovarian it was 106%; in the assay with OVCAR-4 ovarian, 98.7%; in the assay with IGROV1 ovarian it was 103%; with OVCAR-3 ovarian, 106%. Further, the growth with HS 578T breast was 99.8%; in the assay on NCI/ADR-RES ovarian, 109%; in the assay with BT-549 breast it was 110%; in the assay on MDA-MB-435 melanoma, 94.8%; in the assay on SW-620 colon it was 102%; in the assay on MCF7 breast, 93.2%. Besides, the growth in the assay on HCT-116 colon was 98.2%; in the assay with HCC-2998 colon, 113%; in the assay on KM12 colon, 106%.

For `COc1cc2cc(Oc3ccc(NC(=O)Nc4ccc(Cl)c(C(F)(F)F)c4)cc3)c(C)nc2cc1OCCN1CCCCC1`, the growth was -15.9% (active) in the assay with SR leukemia; -34.4% (active) in the assay with OVCAR-8 ovarian; 67.1% with OVCAR-5 ovarian; -4.36% (active) with OVCAR-4 ovarian; -47.2% (active) in the assay with IGROV1 ovarian; -82.8% (active) with OVCAR-3 ovarian. In addition, the growth is -44.5% (active) with HS 578T breast; 3.87% (active) in the assay on NCI/ADR-RES ovarian; 71.7% in the assay on BT-549 breast; -95.9% (active) in the assay with MDA-MB-435 melanoma; -89.4% (active) in the assay on SW-620 colon; -85.9% (active) with MCF7 breast. Also, the growth in the assay with HCT-116 colon is -46.3% (active); in the assay with HCC-2998 colon, -38.6% (active); in the assay with KM12 colon it was -79.6% (active).

`c1ccc2c(c1)oc1cc3c(cc12)nnc1cccn13`: the growth in the assay on SR leukemia is 94.6%; with OVCAR-8 ovarian it was 102%; with OVCAR-5 ovarian, 116%; with OVCAR-4 ovarian it was 107%; with SK-OV-3 ovarian, 108%; with IGROV1 ovarian, 87.4%. Besides, the growth in the assay on OVCAR-3 ovarian is 107%; with HS 578T breast it was 108%; with NCI/ADR-RES ovarian, 111%; in the assay with T-47D breast, 85.4%; in the assay with BT-549 breast it was 97.9%; in the assay with MDA-MB-435 melanoma, 105%. The growth in the assay on SW-620 colon was 108%; with MCF7 breast it was 82.3%; in the assay with HCT-116 colon, 100%; in the assay on HCC-2998 colon, 110%.

Regarding `Cl.Fc1c[c-]c(-c2ccccn2)c(F)c1.[Pt].c1ccc([PH+](CC[PH+](c2ccccc2)c2ccccc2)c2ccccc2)cc1`, the growth with SR leukemia is -6.03% (active); in the assay on OVCAR-8 ovarian, -29.1% (active); in the assay on OVCAR-5 ovarian it was -93.4% (active); with OVCAR-4 ovarian, -87.8% (active); in the assay with IGROV1 ovarian it was -75.5% (active); with OVCAR-3 ovarian it was -97.2% (active). The growth with HS 578T breast was -44.6% (active); in the assay on NCI/ADR-RES ovarian, -35.4% (active); with T-47D breast it was -65.2% (active); in the assay on BT-549 breast, -69.2% (active); in the assay on MDA-MB-435 melanoma, -91.9% (active); in the assay on SW-620 colon, -88.8% (active). The growth in the assay on HCT-116 colon is -90.4% (active); with HCC-2998 colon it was -82.9% (active); in the assay on KM12 colon it was -89.1% (active).

`COC(=O)[C@@H]1CCCN1C(=O)[C@@H]1CCCN1C(=O)[C@@H](Cc1c[nH]c2ccccc12)NC(=S)Nc1cc(C(F)(F)F)cc(C(F)(F)F)c1`: the growth in the assay on SR leukemia is -17.5% (active); with OVCAR-8 ovarian, 67.6%; in the assay on OVCAR-5 ovarian, 91%; in the assay with OVCAR-4 ovarian, 42%; in the assay with SK-OV-3 ovarian it was 90.9%; with IGROV1 ovarian, 36%. For the same compound, the growth was 44.1% with OVCAR-3 ovarian; 59.2% with HS 578T breast; 99.8% in the assay with NCI/ADR-RES ovarian; 32.8% in the assay with T-47D breast; 82.4% in the assay on BT-549 breast; 5.44% (active) in the assay with MDA-MB-435 melanoma. Moreover, the growth with SW-620 colon was 50.3%; in the assay on MCF7 breast, 25.9%; in the assay with HCT-116 colon it was 34%; in the assay on HCC-2998 colon, 35.4%; with KM12 colon, 66.2%.

As for `Cc1cccc2c(=O)c3c(sc12)c(NCCCN)nc1ccccc13`, the growth in the assay with SR leukemia was -5.48% (active); with RPMI-8226 leukemia, -29.9% (active); in the assay with OVCAR-8 ovarian, 27.3%; in the assay with OVCAR-4 ovarian, 47.4%; in the assay on IGROV1 ovarian it was -24.1% (active); in the assay with OVCAR-3 ovarian, 39.4%. In addition, the growth was 24.6% in the assay with HS 578T breast; 24% in the assay with NCI/ADR-RES ovarian; 65.9% in the assay with BT-549 breast; -75.4% (active) in the assay with MDA-MB-435 melanoma; -72% (active) in the assay on SW-620 colon; -78.9% (active) in the assay with MCF7 breast. In addition, the growth with HCT-116 colon was -92% (active); in the assay on HCC-2998 colon it was -30.9% (active); with KM12 colon, -64.4% (active).
